Source: PubChem
B2AR ag: agonists of human beta-2 adrenergic receptor inducing internalization; AID 504454; Am2.2-beta2AR cells, FAP receptor internalization, flow cytometry; response, % (concentration not given with the values); actives 0.43% (n = 340,000);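 active = response above a set limit, near 3 SD of response in nonfluorescent compounds, cut at about 42% in these data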
Target sequence (P07550 whole entry, looked up): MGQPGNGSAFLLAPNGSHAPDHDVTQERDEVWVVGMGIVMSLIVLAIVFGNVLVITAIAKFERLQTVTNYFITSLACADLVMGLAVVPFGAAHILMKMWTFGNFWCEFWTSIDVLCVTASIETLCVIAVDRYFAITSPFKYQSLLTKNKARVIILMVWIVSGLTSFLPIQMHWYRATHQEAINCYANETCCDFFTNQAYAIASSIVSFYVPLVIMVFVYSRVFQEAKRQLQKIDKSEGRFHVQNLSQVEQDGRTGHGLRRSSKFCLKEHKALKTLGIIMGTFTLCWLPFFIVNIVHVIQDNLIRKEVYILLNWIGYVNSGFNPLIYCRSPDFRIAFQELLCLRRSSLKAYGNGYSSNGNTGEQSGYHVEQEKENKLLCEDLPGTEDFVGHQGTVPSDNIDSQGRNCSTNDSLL
NOD2-RIPK2 inh: blocks binding of human NOD2 to RIPK2 | O43353 | actives 0.38% (n = 360,000) | CHO BLA complementation NOD2-RIPK2, CCF4 ratio | inhibition, % at 4.98 µM; in the data active = inhibition above about 21%;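 also: 0% = vehicle only and 100% = reference blocker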
Bfl-1 A1 inh: inhibitors of the anti-apoptotic protein A1, read as caspase activation. MEF A1-2A-BIM cells, Caspase-Glo 3/7 luminescence, 3 h; percent of clofoctol response, vehicle zero. caspase activation, % (no concentration beside the values). actives 0.066% (n = 330,000). AID 2462;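 active = over half of replicate activation scores above 10%, or exactly half above 10 with the replicate mean above 10; inconclusive = replicate mean below 10 yet half the replicates above 10; inactive = over half of replicates below 10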
NTR1 ag: activates human neurotensin receptor 1; AID 493036; actives 0.17% (n = 330,000); activation, % at 20 µM; NTR1-U2OS beta-arrestin-GFP spot imaging, agonist mode; P30989;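 active = activation at or above 40% of the spot to cytoplasm intensity ratio, with at least 20 cells analyzed; inconclusive = wells under 20 cells, flagged as cytotoxic or low count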;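 also: 0% = DMSO without peptide and 100% = 100 nM NTR1 peptide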
TLR4 MyD88 comp: TLR4-MyD88 interaction inhibition in cells; O00206+Q99836; HeLa CL3-4 TLR4/MyD88 BLA complementation, FRET ratio; inhibition, % at 8.4 µM; actives 0.18% (n = 200,000); AID 861; in the data active = inhibition above about 25%;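 also: 0% = vehicle and 100% = reference inhibitor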
TLR9-MyD88 inh: blocks human TLR9 binding to MyD88; Q9NR96+Q99836; CHO BLA complementation TLR9-MyD88, CCF4 FRET ratio; inhibition, % at 4.98 µM; actives 0.21% (n = 340,000); AID 504734;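 active = inhibition above the mean over all tested compounds plus 3 SD, cut at about 21% in these data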;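 also: 0% = DMSO only wells and 100% = clavulanate BLA inhibitor control wells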
NTR1 ag confirm: confirmation of agonists of human NTR1. AID 504550. shares compounds with NTR1 ag. NTR1-U2OS beta-arrestin-GFP translocation imaging. actives 38% (n = 480). activation, % at 20 µM;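 active = mean activation at 20 µM of at least 40%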;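 also: 0% = DMSO without peptide and 100% = 100 nM NTR1 peptide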
* = called active by the depositor; ? = inconclusive; . = no result shown. Most compounds without a hit are left out; they make up all but 0.97% or so of the library.

SMILES	B2AR ag	NOD2-RIPK2 inh	Bfl-1 A1 inh	NTR1 ag	TLR4 MyD88 comp	TLR9-MyD88 inh	NTR1 ag confirm
O=C(COC(=O)c1cc([N+](=O)[O-])ccc1Cl)NC1CCCC1	-4	3	1	0	.	-14	.
CCCCn1cnc2c(=S)nc(N)[nH]c21	2	-10	1	1	.	7	.
COc1ccc(N2CCN(c3nc(NCCc4ccc(OC)c(OC)c4)nc(OC)n3)CC2)cc1	2	-1	-2	44*	1	-5	32
CC1(C)CC(=O)C(=Cc2cn(-c3ccccc3)nc2-c2ccccc2)C(=O)C1	7	0	2	71*	.	6	65*
CCOc1nc(NCCc2ccc(OC)c(OC)c2)nc(N2CCN(c3ccc(OC)cc3)CC2)n1	-2	5	-1	15	1	-3	.
Cc1cc(C)cc(OCC(=O)N(Cc2cccs2)C2CCS(=O)(=O)C2)c1 (stereo not given)	-1	-6	0	1	3	-2	.
CC1=NNC(=O)/C1=C\c1cn(-c2ccccc2)nc1-c1ccc(Cl)cc1	108*	2	41*	101*	10	0	78*
O=C(NC1CCCCC1)C(c1cccs1)N(C(=O)c1ccccn1)c1ccccc1 (stereo not given)	-2	-4	-1	1	-13	5	.
Cc1ccc(C(=O)NC2CCCCNC2=O)cc1 (stereo not given)	0	-12	0	-1	.	-1	.
CC(NCC(O)COCCC12CC3CC(CC(C3)C1)C2)c1ccccc1 (stereo not given)	34	14	0	46*	4	11	69*
CC(=O)OCCCNc1cc(Sc2ccc(C)cc2)c2nonc2c1[N+](=O)[O-]	9	1	1	67*	2	-9	86*
CC1CCN(C(=O)CC(NC(N)=O)c2ccccc2Cl)CC1 (stereo not given)	9	-5	-1	-2	.	4	.
O=C(Cc1ccc(Cl)cc1)NC(=S)Nc1ccccc1N1CCOCC1	-1	1	-1	45*	-10	-17	16
Cc1noc(C)c1NC(=O)N(C)C[C@@H]1Oc2ncc(C#CC3CC3)cc2C(=O)N([C@@H](C)CO)C[C@@H]1C	.	5	.	.	.	3	.
C[C@H](CO)N1C[C@H](C)[C@H](CN(C)C(=O)Nc2ccc(C(F)(F)F)cc2)Oc2ncc(-c3cccnc3)cc2C1=O	.	-6	.	.	.	-1	.
O=C(O)C1=CC[C@@H](c2ccc(Cl)cc2)N(S(=O)(=O)c2ccc(Cl)cc2)[C@H]1c1cccc(Cl)c1	20	-15	0	56*	.	4	9
Cc1cccc(NC(=O)c2nc[nH]c2C(=O)Nc2cccc(C)c2)c1	1	-14	0	1	7	7	.
OC(CNCCc1ccc(Cl)cc1)COc1cc(Cl)ccc1Cl (stereo not given)	-9	12	0	41*	.	3	-2
Cc1cc(=O)n2ccccc2c1C#N	-3	3	0	1	11	7	.
COc1ccc(Cn2c(C3CCCCC3)nc3c(c(=O)c4ccccc4n3C)c2=O)cc1	.	.	1	43*	.	.	34
O=C(COc1ccccc1Cl)Nc1cnn(Cc2ccccc2)c1	0	-4	0	-1	10	2	.
Nc1ccc2oc(-c3ccc4nc[nH]c4c3)nc2c1	13	-6	-3	-2	1	-5	.
CSc1nc(N)nc(SCC(=O)C23CC4CC(CC(C4)C2)C3)c1C#N	-6	6	0	45*	-3	-5	13
CCOc1ccc(Br)cc1S(=O)(=O)Nc1ccccc1N1CCOCC1	-4	8	0	49*	-10	-6	54*
COC(=O)c1cc(=O)n(-c2ccc(F)cc2)c(=Nc2ccc(F)cc2)s1	15	-2	-1	50*	5	-14	52*
O=c1[nH]c(=O)n(Cc2ccco2)c2c1C(C(F)(F)F)(C(F)(F)F)N=C(CCC1CCCCC1)N2	5	-6	0	46*	-3	-5	21
CCOC(=O)/C(=C/c1ccc(OC(=O)c2ccncc2)cc1)C(C)=O	4	-12	0	0	7	-17	.
